Several values for one entry are separate records, joined by “and”; a condition that tells them apart may be missing. Identical values can stand only once. For some assays here: Results with a measured potency or affinity are listed apart. Activity calls are given as the source filed them.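 The calls were made as follows, unless noted: active = compounds whose cell count with miR-34 switched on is under 0.7 times the count with it off; inactive = the rest.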
Legend:
[1] = liver-stage malaria parasite growth inhibition, primary screen, cell-based, HepG2, luciferase luminescence, HepG2 viability (AID 624349; in the data active = parasite load remaining mostly below about 12%, no sharp cut-off; inactive = mostly above about 10%;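 also: 100% = mean of DMSO negative control wells on the same plate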); details: P. berghei liver stage in HepG2, luciferase luminescence, concentration not given here; parasite load remaining: stronger effect = lower value; viability: measured here: HepG2 viability without parasites
[2] = differential killing of epithelial or mesenchymal cells, primary screen, imaging, PC-3E GFP, TEM4-18 mCherry, co-culture (AID 1345086;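 active = compounds killing one labelled cell type while sparing the other, by normalised counts and ratio limits, not self-fluorescent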;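 as to all read-outs here: cells exposed to compound for 72 h before imaging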;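 as to red/green cell ratio (normalised): normalised mesenchymal count divided by normalised epithelial count so high means epithelial killing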); details: imaging cell counts, at 1 µM; for red/green cell ratio (normalised): actives lie on both sides, counts scaled to control wells, 1 = unselective
[3] = sensitizers of A549 cells to miR-34 induction, primary screen, imaging, A549 dox-inducible miR-34, nuclei and caspase counts (AID 1347080); details: A549 miR-34 inducible, Hoechst nuclei count, 48 h
[4] = target: NAD(+) hydrolase SARM1 (Homo sapiens) (UniProt Q6SZW1); assay: SARM1 TIR NADase inhibitors, cell lysate, NAD-Glo luminescence (AID 1508614;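 active = compound whose remaining NAD level is above about 45 nM, limit read from the data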;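 also: higher remaining NAD means stronger inhibition of SARM1 NADase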); details: SAM-TIR HEK293T lysate NADase, at 1 µM, stronger effect = higher value
[5] = target: Mitogen-activated protein kinase 7 (Homo sapiens) (UniProt Q13164); assay: ERK5 transactivation activators in reporter cells, primary screen, cell-based, HTS (AID 1508626;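 active = luciferase signal above three times the same-plate solvent-only control wells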;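 also: luciferase driven by Gal4-ERK5 fusion binding five Gal4 sites before minimal TATA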); details: HeLa Gal4-ERK5 transactivation, 18 h, at 5 µM, stronger effect = higher value
[6] = polyglutamine-triggered caspase-3 activation inhibitors, cell-based (AID 1583); details: polyglutamine-induced caspase-3 activation, cell assay; stronger effect = higher value;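 tested at 10 µM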
[7] = suppressors of polyQ aggregation in yeast, 75Q-TubU reporter (AID 1593); details: Yeast 75Q polyglutamine aggregation reporter
[8] = rescue of polyQ-huntingtin neuronal dysfunction in worms, whole organism, C. elegans mechanosensory neurons, N-terminal huntingtin (AID 1599); details: touch response, stronger effect = higher value
[9] = inhibitors of mitochondrial cytochrome c release, biochemical, purified mitochondria (AID 1603); details: stronger effect = lower value;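 also: mouse liver mitochondria challenged with calcium chloride; signal normalized to the plate average as 100%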
[10] = inhibitors of polyQ protein aggregation (AID 1604); details: polyglutamine-induced protein aggregation inhibition assay; stronger effect = higher value; tested at 2.5 µM
[11] = enhancers of glutamate uptake in motor neurons, MN-1 cell line (AID 1612); details: MN-1 motor neuron cells, stronger effect = higher value;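 also: tested at 1 µM final; 0% = mean of DMSO vehicle wells on each plate; positive means more glutamate uptake than control and negative means less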
[12] = reducers of polyQ inclusions in PC12 cells, cell-based, NGF-treated PC12, GFPQ80 (AID 1614); details: PC12 NGF-treated GFP-polyQ80 inclusion reduction;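 also: lower means fewer inclusions and 0 means no inclusions at all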
[13] = suppressors of polyglutamine aggregation in yeast, 75Q-TubH (AID 1616); details: S. cerevisiae 75Q-TubH polyglutamine aggregation suppression; stronger effect = higher value
[14] = measured here: epithelial PC-3E GFP cell survival
[15] = measured here: mesenchymal TEM4-18 mCherry cell survival
[16] = stronger effect = lower value, cell number ratio, induced over uninduced
[17] = measured here: relative caspase fold change +Dox/-Dox
[18] = measured here: total cells with miR-34 induction, stronger effect = lower value
[19] = measured here: total cells without miR-34 induction

Mitogen-activated protein kinase 7 (Homo sapiens), sequence (Q13164 whole entry, looked up, the tested form may be a part): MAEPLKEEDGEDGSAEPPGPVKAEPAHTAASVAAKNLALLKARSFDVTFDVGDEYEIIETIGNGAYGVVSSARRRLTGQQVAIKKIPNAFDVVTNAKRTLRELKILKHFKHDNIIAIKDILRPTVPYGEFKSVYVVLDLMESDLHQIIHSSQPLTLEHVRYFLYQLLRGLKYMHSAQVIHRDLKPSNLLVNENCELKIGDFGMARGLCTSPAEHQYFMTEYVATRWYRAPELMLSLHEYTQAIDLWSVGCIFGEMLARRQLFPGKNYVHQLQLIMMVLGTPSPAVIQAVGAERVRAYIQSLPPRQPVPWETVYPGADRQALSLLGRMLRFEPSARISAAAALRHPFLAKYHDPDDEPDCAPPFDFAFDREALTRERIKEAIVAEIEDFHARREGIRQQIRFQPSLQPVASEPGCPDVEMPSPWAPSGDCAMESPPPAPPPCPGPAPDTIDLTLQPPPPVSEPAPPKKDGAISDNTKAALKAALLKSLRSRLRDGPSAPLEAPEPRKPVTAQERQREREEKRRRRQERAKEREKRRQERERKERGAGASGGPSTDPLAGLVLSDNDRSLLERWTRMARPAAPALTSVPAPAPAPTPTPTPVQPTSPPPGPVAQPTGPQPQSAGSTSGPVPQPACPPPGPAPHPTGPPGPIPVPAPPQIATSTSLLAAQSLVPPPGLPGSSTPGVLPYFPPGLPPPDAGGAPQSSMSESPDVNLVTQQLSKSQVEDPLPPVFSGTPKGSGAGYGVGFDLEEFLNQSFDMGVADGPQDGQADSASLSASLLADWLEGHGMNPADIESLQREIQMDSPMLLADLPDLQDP
NAD(+) hydrolase SARM1 (Homo sapiens), sequence (Q6SZW1 whole entry, looked up, the tested form may be a part): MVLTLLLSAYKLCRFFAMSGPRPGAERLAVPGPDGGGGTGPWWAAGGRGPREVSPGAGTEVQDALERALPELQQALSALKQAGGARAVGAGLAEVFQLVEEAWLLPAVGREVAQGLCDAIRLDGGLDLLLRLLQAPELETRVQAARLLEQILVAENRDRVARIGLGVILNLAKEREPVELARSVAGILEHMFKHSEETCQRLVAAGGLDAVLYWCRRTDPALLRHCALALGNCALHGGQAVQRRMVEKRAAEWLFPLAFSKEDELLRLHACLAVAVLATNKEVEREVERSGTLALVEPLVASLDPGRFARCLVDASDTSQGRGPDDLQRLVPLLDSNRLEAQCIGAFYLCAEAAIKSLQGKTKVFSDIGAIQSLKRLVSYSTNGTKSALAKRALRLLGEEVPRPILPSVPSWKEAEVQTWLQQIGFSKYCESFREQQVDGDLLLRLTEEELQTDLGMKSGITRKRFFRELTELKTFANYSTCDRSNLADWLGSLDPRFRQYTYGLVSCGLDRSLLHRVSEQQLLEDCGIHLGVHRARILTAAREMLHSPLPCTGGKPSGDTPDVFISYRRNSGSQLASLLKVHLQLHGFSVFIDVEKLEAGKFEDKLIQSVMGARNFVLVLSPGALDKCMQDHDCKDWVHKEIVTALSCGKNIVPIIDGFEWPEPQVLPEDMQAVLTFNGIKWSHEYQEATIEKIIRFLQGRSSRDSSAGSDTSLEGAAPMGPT

| SMILES | parasite load remaining [1] | viability [1] | red/green cell ratio (normalised) [2] | normalised cell number [2, 14] | normalised cell number [2, 15] | fold change [3, 16] | fold change [3, 17] | cell count [3, 18] | cell count [3, 19] | remaining NAD [4] | luciferase signal [5] | inhibition [6] [%] | score [7] | rescue above control [8] | cytochrome c release ratio [9] | inhibition of aggregation [10] [%] | glutamate uptake change [11] [%] | inclusion score [12] | aggregation suppression score [13] |
| --- | --- | --- | --- | --- | --- | --- | --- | --- | --- | --- | --- | --- | --- | --- | --- | --- | --- | --- | --- |
| O=C(CNC(=O)c1ccc(Cl)cc1)NO | 45.5% (inactive) | 106% | 0.95 (inactive) | 1.13 | 1.08 | 0.961 (inactive) | 3.28 | 12100 | 12600 | 10 nM (inactive) | 60 AU (inactive) | – | – | – | – | – | – | – | – |
| CC(=O)NS(=O)(=O)c1ccc(NC(=O)c2ccccc2C(=O)O)cc1 | – | – | 0.81 (inactive) | 1.22 | 0.99 | 0.886 (inactive) | 0.953 | 8920 | 10100 | 10 nM (inactive) | 100 AU (inactive) | – | – | – | – | – | – | – | – |
| O=C(O)CC(O)(CC(=O)O)C(=O)O | 61.3% (inactive) | 186% | 1 (inactive) | 1.06 | 1.06 | 0.829 (inactive) | 6.46 | 11100 | 13400 | 10 nM (inactive) | 52 AU (inactive) | – | – | – | – | – | – | – | – |
| CN[C@@H]1[C@H](OC2[C@H](O[C@H]3[C@H](O)[C@@H](O)[C@H](N=C(N)N)[C@@H](O)[C@@H]3N=C(N)N)O[C@@H](C)[C@]2(O)C=O)O[C@@H](CO)[C@H](O)[C@H]1O (some centres undefined) | 83% (inactive) and 43.9% (inactive) | 71.2% and 98.6% | 1.2 (inactive) | 1.02 | 1.22 | 0.885 (inactive) | 2.64 | 11600 | 13100 | – | – | 11 | 1.53 | 0.21 | 1.12 | 65.1 | 10.8 | 1.5 | 1.33 |
| C=COCC(F)(F)F | – | – | 0.85 (inactive) | 1.12 | 0.96 | 0.911 (inactive) | 0.971 | 9000 | 9870 | 10 nM (inactive) | – | – | – | – | – | – | – | – | – |
| CC1(C)OC(=O)C(OCC2CC2)=C1c1ccc(S(C)(=O)=O)cc1 | – | – | 1.08 (inactive) | 1.02 | 1.1 | 0.945 (inactive) | 0.86 | 8900 | 9420 | 10 nM (inactive) | – | – | – | – | – | – | – | – | – |
| C[C@@H]1O[C@@H](OC[C@H]2OC(Oc3c(-c4ccc(O)c(O)c4)oc4cc(O)cc(O)c4c3=O)[C@H](O)[C@@H](O)[C@@H]2O)[C@H](O)[C@H](O)[C@H]1O (some centres undefined) | 80% (inactive) | 104% | 1.05 (inactive) | 0.95 | 0.99 | 0.911 (inactive) | 2.84 | 11500 | 12600 | – | 56 AU (inactive) | – | – | – | – | – | – | – | – |
| CC1(C)O[C@@H]2CC3C4C[C@H](F)C5=CC(=O)C=CC5(C)C4C(O)CC3(C)[C@]2(C(=O)CO)O1 (some centres undefined) | 131% (inactive) and 75.5% (inactive) | 60.7% and 91.7% | 1.23 (inactive) | 1.12 | 1.38 | 0.878 (inactive) | 1.79 | 7120 | 8110 | – | – | 7.08 | 1.24 | 14.2 | 1.01 | 73 | 41.4 | 2 | 0.735 |
| CC(C)[C@@H]1CC[C@@H](C)C[C@H]1O | 176% (inactive) and 64.4% (inactive) | 87.7% and 95.6% | 0.86 (inactive) | 0.91 | 0.79 | 0.95 (inactive) | 2.52 | 12500 | 13100 | 10 nM (inactive) | 44 AU (inactive) | 18.8 | 1.2 | 5.72 | 0.66 | 80.3 | 2.2 | 1 | 1.36 |
| Cc1c(C)c2c(c(C)c1O)CCC(C)(CCCC(C)CCCC(C)CCCC(C)C)O2 (centres undefined) | 67.5% (inactive) | 90.7% | 1.01 (inactive) | 0.82 | 0.83 | 0.899 (inactive) | 1.09 | 10700 | 11900 | – | 44 AU (inactive) | 25.1 | -0.94 | -0.91 | 1.24 | 78.9 | -4.89 | 2 | 0.219 |
| C[N+](C)(C)C[C@H](O)CC(=O)[O-] | 53.1% (inactive) | 99.7% | 1.04 (inactive) | 0.94 | 0.98 | 0.867 (inactive) | 4.08 | 11500 | 13200 | 10 nM (inactive) | 32 AU (inactive) | – | – | – | – | – | – | – | – |
| C[C@H]1CC2C3CCC4=CC(=O)C=C[C@]4(C)[C@@]3(F)[C@@H](O)C[C@]2(C)[C@@]1(O)C(=O)COP(=O)(O)O (some centres undefined) | – | – | 1.28 (inactive) | 1.37 | 1.75 | 0.873 (inactive) | 1.02 | 6310 | 7220 | – | 92 AU (inactive) | – | – | – | – | – | – | – | – |
| CCC1(C)OC(=O)N(C)C1=O (centres undefined) | – | – | 0.84 (inactive) | 1.08 | 0.91 | 0.92 (inactive) | 0.865 | 7860 | 8540 | 10 nM (inactive) | 16 AU (inactive) | – | – | – | – | – | – | – | – |
| CC(=O)Oc1cccc(C)c1 | – | – | 1.03 (inactive) | 0.86 | 0.89 | 0.912 (inactive) | 1.13 | 8300 | 9090 | 10 nM (inactive) | – | – | – | – | – | – | – | – | – |
